Reference: PubChem BioAssay (Tox21)
Several values for one entry are separate records, joined by “and”; a condition that tells them apart may be missing. Identical values can stand only once. Results filed as inconclusive are left out. Entries that show only a call come without a potency. Some compounds were tested as several samples or in several runs, with calls that do not always agree. Activity calls are given as the source filed them. Unless noted, calls follow the shape of the full dose curve.

Assays:
[1] = molecular target: Gonadotropin-releasing hormone receptor (Homo sapiens) (UniProt P30968); assay: Human gonadotropin-releasing hormone receptor (GnRHR) small molecule agonists, calcium flux assay in GnRHR-HEK293 cells (AID 1920063); also: nearly all actives have a fitted effect of over 35% in size; also: potency is read from the fitted curve at half-maximal effect
Method in brief: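 HEK293 cells stably expressing human GnRHR were plated 18 h at 37 °C, loaded with calcium dye 1 h at 37 °C, then given compound in agonist mode; fluorescence (Ex/Em 480/540) read kinetically for 3 min at 1 s intervals.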

[2] = molecular target: KiSS-1 receptor (Homo sapiens) (UniProt Q969F8); assay: Human kisspeptin (KISS1R) small molecule agonists, calcium flux assay in KISS1R-HEK293 cells (AID 1920064; active = well fitted activation curve with a large enough effect in the repeat runs; also: potency is read from the fitted curve at half-maximal effect)
Method in brief: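 HEK293 cells stably expressing human KISS1R were plated 18 h at 37 °C, loaded with calcium dye for 1 h at 37 °C, then given compound by pin tool. Fluorescence (Ex/Em 480/540) was read kinetically for 3 min.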

[3] = G protein-coupled receptor (GPCR) small molecule agonists, calcium flux assay: HEK293 wild type cell line counter screen (AID 1920065)
Method in brief: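 Cells were plated and cultured 18 h at 37 C/5% CO2, then loaded with calcium dye for 1 h at 37 C. Compounds in DMSO were pin-transferred in agonist mode, and fluorescence (Ex/Em 480/540) was read kinetically for 3 min at 1 s intervals.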

[4] = p53 small molecule agonists, cell-based qHTS assay with human liver microsomes: qHTS cell viability counter screen (AID 1963579); also: nearly all actives have a fitted effect of over 45% in size; also: potency is read from the fitted curve at half-maximal effect
Method in brief: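 p53RE-bla cells, 4,000/well, dosed 5 hours after plating, with human liver microsomes (0.5 mg/mL final) plus NADPH (0.5 mg/mL final), 16 hours at 37 C. Viability read as CellTiter-Glo luminescence after 30 min at room temperature.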

[5] = p53 small molecule agonists, cell-based qHTS assay with rat liver microsomes: qHTS cell viability counter screen (AID 1963580); also: nearly all actives have a fitted effect of over 45% in size
Method in brief: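 In HCT-116 cells carrying a p53 response element-bla reporter, compounds were metabolically activated in situ by rat liver microsomes with NADPH over 16 h. Cell ATP content then served as the cytotoxicity measure.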

[6] = p53 small molecule agonists, cell-based qHTS assay: qHTS cell viability counter screen (AID 1963581); also: nearly all actives have a fitted effect of over 45% in size
Method in brief: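 p53RE-bla HCT-116 cells were exposed to compounds for 16 h at 37 C; after the beta-lactamase FRET read in the same wells, CellTiter-Glo was added and luminescence (intracellular ATP) read after 30 min at room temperature.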

[7] = molecular target: 5-hydroxytryptamine receptor 2A (Homo sapiens) (UniProt P28223); assay: 5-hydroxytryptamine receptor 2A (HTR2A) small molecule agonists, cell-based qHTS assay (AID 1963587); also: nearly all actives have a fitted effect of over 30% in size; also: potency is read from the fitted curve at half-maximal effect
Method in brief: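 HTR2A-CHO cells, plated 18 h at 37 C/5% CO2, dye-loaded 1 h at 37 C; compounds in DMSO added by pin tool (agonist mode). Intracellular calcium flux read as kinetic fluorescence on FDSS over 2 min at 1 s intervals.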

[8] = molecular target: Muscarinic acetylcholine receptor M1 (Homo sapiens) (UniProt P11229); assay: Cholinergic receptor muscarinic 1 (CHRM1) small molecule antagonists, cell-based qHTS assay (AID 1963588); also: nearly all actives have a fitted effect of over 40% in size; also: potency is read from the fitted curve at half-maximal effect
Method in brief: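 CHRM1-CHO calcium-flux assay, antagonist mode. Cells were seeded 18 h, dye-loaded 1 h at 37 C and given compound for 5 min at RT, then acetylcholine was added at 50nM. FDSS fluorescence was read 3 min; 15 concentrations, three runs.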

[9] = molecular target: Muscarinic acetylcholine receptor M1 (Homo sapiens) (UniProt P11229); assay: Cholinergic receptor muscarinic 1 (CHRM1) small molecule agonists, cell-based qHTS assay (AID 1963589); also: nearly all actives have a fitted effect of over 35% in size
Method in brief: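 CHO cells stably expressing human CHRM1, seeded 18 h at 37 C/5% CO2, dye-loaded 1 h at 37 C, then given compound in agonist mode; intracellular calcium fluorescence read kinetically at 1 s intervals. Fifteen concentrations, three independent runs.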

[10] = cAMP Responsive Elements (CRE) small molecule agonists, cell-based qHTS assay (AID 1963590)
Method in brief: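 CRE-bla HEK 293T cells in DMEM with 10% dialyzed FBS, NEAA, pyruvate and 25 mM HEPES were plated 18 h at 37 C/5% CO2, then exposed to compounds in DMSO for 3 h before LiveBLAzer B/G FRET substrate addition.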

[11] = molecular target: 5-hydroxytryptamine receptor 2A (Homo sapiens) (UniProt P28223); assay: 5-hydroxytryptamine receptor 2A (HTR2A) small molecule antagonists, cell-based qHTS assay (AID 1963586); also: nearly all actives have a fitted effect of over 45% in size; also: potency is read from the fitted curve at half-maximal effect
Method in brief: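 Antagonist-mode intracellular calcium assay: DOI (4 nM) added after 5 min compound pre-incubation at room temperature to dye-loaded HTR2A-CHO cells. Fluorescence followed for 3 min, sampled every second.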

[12] = cAMP Responsive Elements (CRE) small molecule antagonists, cell-based qHTS assay (AID 1963591; active = well fitted inhibition curve with a large enough effect in the signal ratio in the repeat runs, not every such curve was filed as active; the % refers to the signal ratio)
Method in brief: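 CRE-bla HEK293T cells were plated 18 h at 37 °C/5% CO2, pinned with compound in DMSO, then stimulated with NKH477 at 0.25 uM final for 3 h. LiveBLAzer B/G FRET substrate was added and plates incubated 2 h at room temperature.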

[13] = molecular target: Beta-2 adrenergic receptor (Homo sapiens) (UniProt P07550); assay: Adrenergic beta2 receptor (ADRB2) small molecule antagonists, cell-based qHTS assay (AID 1963592); also: series mostly up to about 92 µM; nearly all actives have a fitted effect of over 50% in size
Method in brief: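 Cells (CHO, stable ADRB2 overexpression) incubated 18-20hr at 37C; compounds added from DMSO; agonist mix (1nM isoproterenol, 100uM IBMX, 25uM Ro-20-1724) added; 0.5hr RT; d2-cAMP and anti-cAMP-cryptate added; 1hr RT; 665/615 nm read.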

[14] = molecular target: Beta-2 adrenergic receptor (Homo sapiens) (UniProt P07550); assay: Adrenergic beta2 receptor (ADRB2) small molecule agonists, cell-based qHTS assay (AID 1963593);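 also: CHO cells stably overexpressing human ADRB2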
Method in brief: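 CHO cells stably over-expressing ADRB2 were plated overnight at 37C, then dosed with compounds plus a stimulation mix containing 100uM IBMX and 25uM Ro-20-1724 for 0.5hr at room temperature. cAMP was measured by HTRF competition, 1hr.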

[15] = molecular target: D(2) dopamine receptor (Homo sapiens) (UniProt P14416); assay: Dopamine D2 receptor (DRD2) small molecule agonists, cell-based qHTS assay (AID 1963594); also: nearly all actives have a fitted effect of over 35% in size
Method in brief: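 HEK293 cells stably expressing DRD2 were cultured 24 h at 37 C, then given Ro20-1724 (0.1 mM final) and compounds for 10 min at room temperature. NKH477 (200nM) was then added for 30 min. cAMP was read by HTRF.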

[16] = molecular target: D(2) dopamine receptor (Homo sapiens) (UniProt P14416); assay: Dopamine D2 receptor (DRD2) small molecule antagonists, cell-based qHTS assay (AID 1963595; active = well fitted inhibition curve with a large enough effect in the signal ratio in the repeat runs, with a control signal flat; the % refers to the signal ratio)
Method in brief: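 In this cell-based antagonist screen, compounds act for 10 min at room temperature before a 30 min challenge with 12 nM quinpirole and 200 nM NKH477. cAMP is quantified by HTRF competition in DRD2-HEK293 cells containing 0.1 mM Ro20-1724.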

[17] = p53 small molecule agonists, cell-based qHTS assay with human liver microsomes (AID 1963577)
Method in brief: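 p53RE-bla cells, 4,000/well, compound added after 5 h, with human liver microsomes 0.5 mg/mL and NADPH 0.5 mg/mL final; 16 h at 37 C, then LiveBLAzer 2 h RT, fluorescence.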

[18] = p53 small molecule agonists, cell-based qHTS assay with rat liver microsomes (AID 1963578)
Method in brief: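 p53RE-bla cells, 4,000/well, pre-incubated 5 h, then given compounds plus rat liver microsomes (0.5 mg/mL final) and NADPH (0.5 mg/mL final). Incubation 16 h at 37 C; beta-lactamase reporter read by LiveBLAzer fluorescence after 2 h at room temperature.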

[19] = p53 small molecule agonists, cell-based qHTS assay (AID 1963582; active = well fitted activation curve with a large enough effect in the signal ratio in the repeat runs, not every such curve was filed as active; the % refers to the signal ratio)
Method in brief: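 p53RE-bla beta-lactamase reporter cells rested 5 h at 37 C/5% CO2, then received compounds in DMSO by pin transfer and were incubated 16 h at 37 C. LiveBLAzer B/G FRET substrate was loaded for 2 h at room temperature before fluorescence reading.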

Sequence of Muscarinic acetylcholine receptor M1 (Homo sapiens) (P11229 whole entry, looked up): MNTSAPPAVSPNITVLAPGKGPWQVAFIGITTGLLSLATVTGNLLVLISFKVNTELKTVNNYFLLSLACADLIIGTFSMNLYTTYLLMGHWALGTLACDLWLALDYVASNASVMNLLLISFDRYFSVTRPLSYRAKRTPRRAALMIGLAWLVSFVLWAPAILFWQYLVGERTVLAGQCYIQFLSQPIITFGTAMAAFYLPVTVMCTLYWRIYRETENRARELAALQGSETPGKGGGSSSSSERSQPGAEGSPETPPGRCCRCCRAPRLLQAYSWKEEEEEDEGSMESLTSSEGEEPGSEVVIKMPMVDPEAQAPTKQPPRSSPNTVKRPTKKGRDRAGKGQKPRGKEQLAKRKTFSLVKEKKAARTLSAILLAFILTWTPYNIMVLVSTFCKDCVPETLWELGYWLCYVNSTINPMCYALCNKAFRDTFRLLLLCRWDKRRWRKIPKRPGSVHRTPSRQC
Sequence of Beta-2 adrenergic receptor (Homo sapiens) (P07550 whole entry, looked up): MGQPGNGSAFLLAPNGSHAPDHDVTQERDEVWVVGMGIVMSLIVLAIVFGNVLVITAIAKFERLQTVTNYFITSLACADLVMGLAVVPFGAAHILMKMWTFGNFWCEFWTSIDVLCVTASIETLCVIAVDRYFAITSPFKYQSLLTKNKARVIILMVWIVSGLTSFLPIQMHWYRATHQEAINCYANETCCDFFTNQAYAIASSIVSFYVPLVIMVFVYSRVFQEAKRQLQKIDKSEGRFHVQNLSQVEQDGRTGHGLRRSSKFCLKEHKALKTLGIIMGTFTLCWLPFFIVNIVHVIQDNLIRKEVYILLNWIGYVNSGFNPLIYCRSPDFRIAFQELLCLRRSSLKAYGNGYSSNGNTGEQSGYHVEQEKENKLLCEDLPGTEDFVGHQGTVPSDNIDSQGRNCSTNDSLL
Sequence of D(2) dopamine receptor (Homo sapiens) (P14416 whole entry, looked up): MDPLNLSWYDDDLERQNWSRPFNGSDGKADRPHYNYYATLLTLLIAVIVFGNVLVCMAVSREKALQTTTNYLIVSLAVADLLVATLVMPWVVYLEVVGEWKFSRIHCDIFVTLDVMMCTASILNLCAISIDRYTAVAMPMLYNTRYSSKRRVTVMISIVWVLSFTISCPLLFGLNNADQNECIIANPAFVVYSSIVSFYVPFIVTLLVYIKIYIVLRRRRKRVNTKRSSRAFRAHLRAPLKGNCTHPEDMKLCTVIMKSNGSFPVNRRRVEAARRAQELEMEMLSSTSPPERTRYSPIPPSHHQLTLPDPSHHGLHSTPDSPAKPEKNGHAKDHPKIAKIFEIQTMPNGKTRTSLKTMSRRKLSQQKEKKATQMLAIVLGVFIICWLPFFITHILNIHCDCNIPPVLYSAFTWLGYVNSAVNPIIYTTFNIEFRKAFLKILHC
Sequence of Gonadotropin-releasing hormone receptor (Homo sapiens) (P30968 whole entry, looked up): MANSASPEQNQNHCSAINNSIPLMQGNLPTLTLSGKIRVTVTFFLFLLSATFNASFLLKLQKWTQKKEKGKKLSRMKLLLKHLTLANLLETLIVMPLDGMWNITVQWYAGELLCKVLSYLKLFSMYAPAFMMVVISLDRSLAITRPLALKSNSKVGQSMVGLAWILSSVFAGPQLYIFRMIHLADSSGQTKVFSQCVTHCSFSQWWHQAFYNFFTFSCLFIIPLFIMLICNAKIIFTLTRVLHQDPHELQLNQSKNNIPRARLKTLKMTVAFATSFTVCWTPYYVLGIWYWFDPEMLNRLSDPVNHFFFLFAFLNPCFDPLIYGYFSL
Sequence of 5-hydroxytryptamine receptor 2A (Homo sapiens) (P28223 whole entry, looked up): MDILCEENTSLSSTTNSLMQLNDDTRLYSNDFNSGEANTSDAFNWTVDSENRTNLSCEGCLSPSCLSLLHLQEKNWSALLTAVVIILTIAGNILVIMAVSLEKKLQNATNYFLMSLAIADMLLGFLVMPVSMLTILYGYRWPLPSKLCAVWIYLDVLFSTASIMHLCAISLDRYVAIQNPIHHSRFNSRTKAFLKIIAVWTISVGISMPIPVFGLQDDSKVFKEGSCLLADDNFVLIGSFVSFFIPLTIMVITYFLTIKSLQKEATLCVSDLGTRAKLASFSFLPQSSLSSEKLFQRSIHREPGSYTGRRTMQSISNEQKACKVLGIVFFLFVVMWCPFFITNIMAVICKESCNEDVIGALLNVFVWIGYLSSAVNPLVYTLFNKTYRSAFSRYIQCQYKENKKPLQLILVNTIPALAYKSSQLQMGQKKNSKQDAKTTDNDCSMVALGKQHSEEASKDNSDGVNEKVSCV
Sequence of KiSS-1 receptor (Homo sapiens) (Q969F8 whole entry, looked up): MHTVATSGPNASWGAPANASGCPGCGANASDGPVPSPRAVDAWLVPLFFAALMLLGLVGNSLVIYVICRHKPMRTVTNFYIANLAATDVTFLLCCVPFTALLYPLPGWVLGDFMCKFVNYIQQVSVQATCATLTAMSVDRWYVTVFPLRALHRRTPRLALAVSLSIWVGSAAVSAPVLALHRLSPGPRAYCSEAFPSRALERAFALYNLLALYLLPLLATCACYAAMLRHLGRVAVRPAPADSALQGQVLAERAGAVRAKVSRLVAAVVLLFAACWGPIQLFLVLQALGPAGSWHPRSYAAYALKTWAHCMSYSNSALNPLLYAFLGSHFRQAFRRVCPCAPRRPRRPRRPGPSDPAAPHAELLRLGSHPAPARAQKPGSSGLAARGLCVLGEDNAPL

Row | Structure (SMILES) | Potency [1] | Potency [2] | Potency [3] | Potency [4] | Potency [5] | Potency [6] | Potency [7] | Potency [8] | Potency [9] | Potency [10] | Potency [11] | Potency [12] | Potency [13] | Potency [14] | Potency [15] | Potency [16] | Potency [17] | Potency [18] | Potency [19]
1 | O=[N+]([O-])O.O=[N+]([O-])O.[Cd] | inactive | inactive | inactive | inactive | inactive | inactive | 38.9 µM (active) | inactive | inactive | inactive |  |  |  |  |  |  |  |  | 
2 | CCn1cc[n+](C)c1 (tested in a mixture with another compound) | inactive | inactive | inactive | inactive | inactive | inactive | inactive | inactive | inactive | inactive | inactive | inactive | inactive | inactive | inactive | inactive |  |  | 
3 | CC(Cl)CN(C)C (configuration not stated) | inactive | inactive | inactive | inactive | inactive | inactive |  | inactive | inactive | inactive | inactive | inactive |  | inactive |  | inactive | inactive | inactive | inactive
4 | CCOP(O)OCC | inactive | inactive | inactive |  | inactive |  | inactive | inactive | inactive | inactive | inactive | inactive | inactive | inactive | inactive |  |  |  | 
5 | CC(C)c1c(CN(C)C(C)Cc2ccccc2)n(C)n(-c2ccccc2)c1=O (configuration not stated) | inactive | inactive | inactive | inactive | inactive | inactive | inactive | inactive | inactive |  |  |  | inactive | inactive | inactive |  | inactive | inactive | inactive
6 | Nc1ccc(N=Nc2ccccc2)cc1 | inactive | inactive | inactive |  | inactive |  | inactive | inactive | inactive |  | inactive |  |  |  |  | inactive | inactive | inactive | inactive
7 | N#CC(C#N)=C(C#N)C#N | inactive | inactive | inactive | inactive | inactive | inactive | inactive | inactive | inactive | inactive | inactive | inactive | inactive |  | inactive |  | inactive | inactive | inactive
8 | CC(C)(c1cc(Cl)c(O)c(Cl)c1)c1cc(Cl)c(O)c(Cl)c1 | 38.9 µM (active) | inactive | inactive | 40.8 µM (active) | inactive | inactive |  | 33.4 µM (active) and inactive |  |  | inactive and 13.3 µM (active) | inactive | inactive |  | inactive | inactive | inactive | inactive | 
9 | COc1cccc2c1cc([N+](=O)[O-])c1c(C(=O)O)cc3c(c12)OCO3 | inactive | inactive | inactive | inactive |  | inactive |  |  | inactive |  | inactive |  | inactive |  |  |  | inactive | inactive | 
10 | CC[N+]1(C)CCCC(OC(=O)C(O)(c2ccccc2)c2ccccc2)C1 (configuration not stated) | inactive | inactive | inactive | inactive |  | inactive | inactive |  | inactive | inactive | inactive | inactive | inactive |  |  | inactive |  | inactive | inactive
11 | N#CCCC(Br)(C#N)CBr (configuration not stated) | 38.9 µM (active) | 54.9 µM (active) | inactive | inactive | inactive | inactive |  | inactive |  | inactive | inactive |  |  |  |  |  | inactive |  | 
12 | CN1C(=O)C(O)N=C(c2ccccc2)c2cc(Cl)ccc21 (configuration not stated) | inactive | inactive | inactive |  |  | inactive | inactive | inactive |  | inactive |  | inactive | inactive |  | inactive | inactive |  |  | 
13 | CCCCCCCCCCCCCCC(Br)C(=O)O (configuration not stated) | inactive | inactive | inactive | inactive | inactive | inactive | inactive |  | inactive | inactive | inactive |  | inactive | inactive | inactive | inactive | inactive | inactive | 
14 | CC(C)CCCCCCCOP(=O)(Oc1ccccc1)Oc1ccccc1 | inactive | inactive | inactive | inactive | inactive | inactive | inactive |  | inactive |  | inactive | inactive | inactive |  | inactive | inactive |  |  | 
15 | Nc1ccccc1C(=O)Oc1ccc2ccccc2c1 | inactive | inactive | inactive | inactive | inactive |  | inactive |  | inactive |  | inactive |  | inactive |  | inactive | inactive | inactive | inactive | inactive
16 | CC(c1ccc(O)cc1)(c1ccc(O)cc1)c1ccc(O)cc1 | inactive | inactive | inactive | inactive |  |  | 49 µM (active) |  | inactive |  | 23.7 µM (active) |  |  | inactive | inactive | inactive |  | inactive | 
17 | C[C@]12CC[C@H]3[C@@H](CCC4=CC(=O)CC[C@@H]43)[C@@H]1CC[C@@H]2OC(=O)CCC1CCCCC1 | inactive | inactive | inactive | inactive | inactive | inactive | inactive | inactive | inactive | inactive | inactive | inactive | inactive |  | inactive |  | inactive | inactive | 
18 | NCCCNCCCN | inactive | inactive | inactive | inactive | inactive | inactive | inactive | 38.1 µM (active) | inactive | inactive | inactive | inactive | inactive | inactive | inactive | inactive | inactive | inactive | inactive
